Our source for the Potency values is PubChem BioAssay (NCATS).

Inconclusive results are not listed. A call without a number means that no potency is given here. Where a structure was tested more than once in an assay, its records may differ in their call. The source made the active and inactive calls. Calls follow the shape of the dose curve; as a rule, active = well fitted activation curve with a large enough effect in the main read-out, with a control signal flat (not every such curve was filed as active); inconclusive = small, poorly fitted or top-dose-only effect, or effect the other way, or a change in a side signal; inactive = flat fitted curve, though single readings scatter.
Potency is read from the fitted curve at half-maximal effect.

3',5'-cyclic-AMP phosphodiesterase 4B (Homo sapiens), sequence (Q07343 whole entry, looked up): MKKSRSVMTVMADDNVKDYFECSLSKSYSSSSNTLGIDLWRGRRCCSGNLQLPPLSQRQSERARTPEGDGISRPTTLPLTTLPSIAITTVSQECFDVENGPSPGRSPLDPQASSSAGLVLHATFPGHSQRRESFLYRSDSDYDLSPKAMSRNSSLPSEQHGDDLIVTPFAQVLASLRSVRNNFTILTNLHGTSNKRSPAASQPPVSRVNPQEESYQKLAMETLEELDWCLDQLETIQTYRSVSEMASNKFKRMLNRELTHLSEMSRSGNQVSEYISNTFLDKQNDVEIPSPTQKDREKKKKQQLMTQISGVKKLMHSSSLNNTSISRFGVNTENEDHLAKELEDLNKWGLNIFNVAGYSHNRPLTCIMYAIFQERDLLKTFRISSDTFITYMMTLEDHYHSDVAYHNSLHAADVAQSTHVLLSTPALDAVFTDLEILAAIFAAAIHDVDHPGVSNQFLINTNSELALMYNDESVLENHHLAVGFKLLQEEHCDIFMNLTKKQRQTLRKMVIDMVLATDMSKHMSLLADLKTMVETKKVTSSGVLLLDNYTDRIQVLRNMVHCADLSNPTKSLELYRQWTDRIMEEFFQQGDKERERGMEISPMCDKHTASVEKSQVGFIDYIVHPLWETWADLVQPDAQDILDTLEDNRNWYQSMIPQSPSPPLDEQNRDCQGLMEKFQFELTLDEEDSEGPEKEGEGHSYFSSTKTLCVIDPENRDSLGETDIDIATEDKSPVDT

This assay has as its target 3',5'-cyclic-AMP phosphodiesterase 4B (Homo sapiens) (UniProt Q07343). In words: qHTS Assay for Inhibitors of PDE-IV (AID 607). Particulars: HEK293 ACTOne CNG channel cells, membrane potential fluorescence; series mostly up to 22.9 µM. The essentials: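 Live HEK293 cells with a modified cyclic nucleotide-gated (CNG) channel report intracellular cAMP via membrane-potential dye fluorescence (ex 535/em 590 nm). Endogenous PDE-IV was targeted. Compounds were tested at up to 22.9 uM final; RO 20-1724 100 uM served as control.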
Background: qHTS replaces the single test concentration by a dilution series.
Take `CCC(=O)N1CCN(C(=O)c2ccccc2)CC1`: the Potency result was “inactive”. Turning to `CC(C)(CO)Cc1cc(C(C)(C)C)c(O)c(C(C)(C)C)c1`, the Potency result was “inactive”. To `O=c1onc2n1-c1cc(Br)ccc1OC2` belongs “inactive”; to `Nc1ccc2c3c(cccc13)C(=O)NC2=O`, “inactive”; to `CCCCCCCCCCCCCCSCC(=O)O`, “inactive”.

With `O=C1Cc2c([nH]c3ccc(Br)cc23)-c2ccccc2N1`, the Potency entry was “inactive”. For the compound `NC1(C(=O)O)CCCCC1`, the Potency entry is “inactive”. The same measure for `O=C(O)c1cc(=O)cc(C(=O)O)[nH]1`: “inactive”; for `N=C(N)c1ccccc1`: “inactive”. Turning to `C=CC[C@H](N)C(=O)O`, the Potency entry is “inactive”. For the compound `CCCc1c(-c2ccc(O)cc2)nn(-c2ccc(O)cc2)c1-c1ccc(O)cc1`, the Potency result is “inactive”.

On to `NC/C=C\C(=O)O`, for which the Potency entry was “inactive”. The same measure for `NS(=O)(=O)c1cccc2c1c([N+](=O)[O-])cc1nc(O)c(O)nc12`: “inactive”; for `Nn1nnc2ccccc21`: “inactive”; for `CNC(=O)c1cc2c(cn1)[nH]c1ccccc12`: “inactive”.

For `C[C@](Cc1ccc(O)c(O)c1)(NN)C(=O)O`, the Potency entry was “inactive”.

On to `CCCn1c(=O)c2[nH]c(C3CCCC3)nc2n(CCC)c1=O`, for which the Potency is 5.01 µM (active) and inactive. To `NC(N)=NC(N)=Nc1cccc(Cl)c1` belongs “inactive”; to `Nc1nc2ccc(Cl)cc2c2nc(-c3ccco3)nn12`, “inactive”; to `Cn1cc(C(=O)OCC2CCN(CCNS(C)(=O)=O)CC2)c2ccccc21`, “inactive”. For the compound `c1ccc(CN2CCC3(CCCc4ccccc43)CC2)cc1`, the Potency entry is “inactive”. For the compound `O=C(N[C@@H](Cc1ccccc1)C(=O)CCl)OCc1ccccc1`, the Potency entry was “inactive”. To `CC(C)NC[C@H](O)COc1ccc(CC(N)=O)cc1` belongs “inactive”. As for `C[N+](C)(C)CC=O`, the Potency entry was “inactive”.

For `O=C(O)C1CCNCC1`, the Potency entry was “inactive”. Turning to `Nc1nc2[nH]c(=O)cnc2c(=O)[nH]1`, the Potency entry was “inactive”.

As to `N#CC(C#N)=C(N)/C(C#N)=C/c1ccc(O)cc1`, the Potency entry was “inactive”. For `COc1ccccc1N1CCN(CCCCNC(=O)c2ccc3ccccc3c2)CC1`, the Potency result is “inactive”. `NC1(C(=O)O)CC1`: the Potency entry was “inactive”. `Nc1ncnc2c1c(-c1ccc(Oc3ccccc3)cc1)cn2C1CCCC1`: the Potency entry was “inactive”. On to `CC(=O)NNC(=O)N1Cc2ccccc2Oc2ccc(Cl)cc21`, for which the Potency result was “inactive”.

Turning to `Nc1ccc(N2C(=O)c3ccccc3C2=O)c(Cl)c1`, the Potency entry is “inactive”.

Take `Cn1c(=O)c2[nH]c(-c3ccc(S(=O)(=O)O)cc3)nc2n(C)c1=O`: the Potency result is “inactive”. To `C=CCn1c(=O)c2c(nc(-c3ccc(S(=O)(=O)O)cc3)n2C)n(C)c1=O` belongs “inactive”; to `C#CCn1c(=O)c2c(ncn2C)n(C)c1=O`, “inactive”. With `CCCCCCCCCCC/C=C\C(C)(C)/C=C\CCCC(=O)O`, the Potency entry was “inactive”. For `CCCCCCCCCCCCCCC[C@H](O)[C@H](N)CO`, the Potency entry is “inactive”.
